# Assay results from the supplement of paper PMC7801607.
# Assays:
# [1] = tested on: CHO; experiment: % viability of CHO cells (MTT); higher = less toxic; settings: 48 h
# How it was run: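 Percent viability of CHO cells, relative to untreated cells, was read colorimetrically by tetrazolium (MTT) assay. Cells were seeded at 10^6 cells/well and treated for 48 h with compound at 2 or 20 µM in fresh medium.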
# [2] = tested on: HepG2-A16-CD81; experiment: % inhibition of HepG2 viability (CellTiter-Glo); higher = more toxic; settings: 5 µM;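 also: HepG2-A16-CD81 hepatoma cells plated as in the liver-stage assay but without sporozoites, with DMSO wells as negative and 25 µM puromycin as positive control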
# [3] = tested on: Plasmodium falciparum NF54 stage IV/V gametocytes; experiment: % inhibition of gametocyte viability (PrestoBlue); higher = more inhibition; settings: 48 h
# How it was run: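 Stage IV/V NF54 gametocytes were exposed to compound at 1 or 5 µM for 48 h at 37 °C under stationary, hypoxic conditions, then read by PrestoBlue fluorescence at 612 nm. The percent inhibition of gametocyte viability was normalised to vehicle and kill controls from one run.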
# [4] = tested on: Plasmodium falciparum NF54 asexual blood stage; experiment: % inhibition of asexual blood stage proliferation (pLDH); higher = more inhibition; settings: 72 h
# How it was run: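 Ring-stage cultures of Plasmodium falciparum NF54 at 1% haematocrit and 2% parasitaemia were treated with compound at 2 or 20 µM in 96-well plates and kept for 72 h at 37 °C under 4% CO2, 3% O2 and 93% N2. Parasite survival was measured by the parasite lactate dehydrogenase assay, read colorimetrically at 620 nm. Percent inhibition of asexual proliferation was calculated relative to control wells, and the screen was carried out on two separate occasions.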
# [5] = tested on: Plasmodium falciparum NF54 stage IV/V gametocytes; experiment: % inhibition of gametocyte viability (ATP bioluminescence); higher = more inhibition; settings: 24 h
# How it was run: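 Stage IV/V NF54 gametocytes were enriched on density gradients and seeded at 30,000 per well in 96-well plates with compound at 1 or 5 µM. Plates were incubated for 24 h at 37 °C. ATP was measured with the Promega BacTiter Glo bioluminescence system. Percent inhibition of gametocyte viability was normalised to DMSO and kill controls from a single run.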
# [6] = tested on: Plasmodium falciparum NF54 stage IV/V gametocytes; experiment: % inhibition of gametocyte viability (luciferase reporter); higher = more inhibition; settings: 48 h
# How it was run: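 Percent inhibition came from luminescence and was normalised to controls in a single run. Gametocytes (stage IV/V, NF54-Pfs16-GFP-Luc line, 2% gametocytaemia, 2% haematocrit) were treated with compound at 1 or 5 µM and incubated for 48 h at 37 °C without agitation under hypoxia. Readings used 30 µL lysate with 30 µL Promega luciferin substrate on a GloMax-Multi+ reader, integrating for 10 s.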
SMILES,% viability of CHO cells ([1]; 2 µM) [%],% viability of CHO cells ([1]; 20 µM) [%],% inhibition of HepG2 viability [2] [%],% inhibition of gametocyte viability ([3]; 1 µM) [%],% inhibition of gametocyte viability ([3]; 5 µM) [%],% inhibition of asexual blood stage proliferation ([4]; 2 µM) [%],% inhibition of asexual blood stage proliferation ([4]; 20 µM) [%],% inhibition of gametocyte viability ([5]; 1 µM) [%],% inhibition of gametocyte viability ([5]; 5 µM) [%],% inhibition of gametocyte viability ([6]; 1 µM) [%],% inhibition of gametocyte viability ([6]; 5 µM) [%]
NC1C2CC3CC(C2)CC1C3 (stereo not given),78.9,70.3,-1.51,21.5,18.1,76.1,43.4,6.86,5.87,9.54,9.98
N#CCN1C(=O)COc2cc(F)c(N3C(=O)c4ccccc4C3=O)cc21,91.1,99.3,-3.69,3.4,2.45,8.98,14.8,< 0,< 0,< 0,14.5
Cc1nc(N(C)C(=O)Cc2ccc(-c3ccccn3)cc2)sc1S(N)(=O)=O,85.2,59.1,-0.405,20.7,39.1,-8.1,-31.8,4.11,< 0,17.6,< 0
CCc1cc(Cc2cnc(N)nc2N)cc2c1N(C)CCC2C (stereo not given),96.1,110,7.88,< 0,< 0,16.7,95.1,< 0,< 0,< 0,< 0
N[C@@H]1CN(c2c(F)cc3c(=O)c(C(=O)O)cn([C@@H]4C[C@@H]4F)c3c2Cl)CC12CC2,94.4,69.3,-1.55,< 0,10.3,36.2,99.6,< 0,< 0,0.138,< 0
NC[C@H]1O[C@H](O[C@H]2[C@H](O)[C@@H](O[C@H]3O[C@H](CO)[C@@H](O)[C@H](N)[C@H]3O)[C@H](N)C[C@@H]2N)[C@H](N)C[C@@H]1O,111,8.4,-3.85,< 0,1.53,-2.54,18.7,< 0,< 0,< 0,6.32
O=C1[C@H](CC[C@H](O)c2ccc(F)cc2)[C@@H](c2ccc(O)cc2)N1c1ccc(F)cc1,94.9,113,-3.46,< 0,< 0,43.1,61,< 0,< 0,2.9,4.53
CC(C)C(=O)N[C@H]1[C@H]([C@H](O)[C@H](O)CO)OC(C(=O)O)=C[C@@H]1N=[N+]=[N-],91.9,113,5.84,< 0,14.9,9.36,29.6,1.53,< 0,< 0,< 0
CC(C)/N=c1\cc2n(-c3ccc(Cl)cc3)c3ccccc3nc-2cc1Nc1ccc(Cl)cc1,96.5,98.2,18.3,< 0,< 0,82.2,88.9,< 0,< 0,< 0,16
O=C(NN1C(=O)[C@@H]2C3C=CC([C@H]4C[C@@H]34)[C@@H]2C1=O)c1ccc(C(F)(F)F)cc1,97.4,120,-2.51,< 0,< 0,4.37,23,1.06,< 0,< 0,4.75
Fc1ccc2c(/C=C/c3cccnc3)c[nH]c2c1,107,117,0.955,< 0,6.61,4.51,61.2,< 0,< 0,< 0,< 0
CCOC(=O)Nc1cc(NC(C)CC(C)CN(CC)CC)c2nc(-c3ccccc3)c(-c3ccccc3)nc2n1 (stereo not given),94,116,12.9,26.4,51.1,37.7,54.6,28,75,< 0,51.1
COc1cc(Cc2cnc(N)nc2N)c2c(c1OC)OC(C1CC1)C=C2 (stereo not given),103,67.7,-4.44,36.3,6.68,13,34,1.06,< 0,35.9,1.69
Cc1cccc(CC(=O)N[C@H]2CCOC2=O)c1,95.4,98.6,5.04,< 0,21.6,35.3,53.6,< 0,< 0,< 0,5.44
Nc1cnn(C2OC(CO)C(O)C2O)c(=O)n1 (stereo not given),109,110,9.61,< 0,12.5,61.7,38.4,3.6,< 0,4.96,6.45
Cc1onc(-c2ccccc2)c1-c1ccc(S(N)(=O)=O)cc1,120,106,-1.58,12.1,41.6,48.8,77.5,1.41,< 0,0.106,< 0
CCn1cc(C(=O)O)c(=O)c2cc(F)c(N3CCNC(C)C3)c(F)c21 (stereo not given),104,102,0.454,34.9,43.8,36.8,28.9,< 0,< 0,< 0,< 0
O=C1c2cccc3cccc(c23)C(=O)N1CC1CO1 (stereo not given),107,108,-6.3,7.65,8.86,22,66.9,< 0,< 0,< 0,3.81
CCCCCCCCC(CP(=O)(O)C(C)N)C(=O)O (stereo not given),97.4,137,-1.01,< 0,< 0,17.8,95.7,< 0,< 0,< 0,10.2
CSC[C@H]1CN(Cc2c[nH]c3c(N)ncnc23)C[C@@H]1O,68.9,46.2,8.54,< 0,< 0,14.2,8.91,< 0,< 0,< 0,6.79

SMILES,% viability of CHO cells ([1]; 2 µM) [%],% viability of CHO cells ([1]; 20 µM) [%],% inhibition of HepG2 viability [2] [%],% inhibition of gametocyte viability ([3]; 1 µM) [%],% inhibition of gametocyte viability ([3]; 5 µM) [%],% inhibition of asexual blood stage proliferation ([4]; 2 µM) [%],% inhibition of asexual blood stage proliferation ([4]; 20 µM) [%],% inhibition of gametocyte viability ([5]; 1 µM) [%],% inhibition of gametocyte viability ([5]; 5 µM) [%],% inhibition of gametocyte viability ([6]; 1 µM) [%],% inhibition of gametocyte viability ([6]; 5 µM) [%]
CCCCCOc1ccc(/C=C2\Oc3c(ccc(O)c3O)C2=O)c(O)c1,123,127,3.16,< 0,< 0,2.75,90.6,< 0,< 0,< 0,< 0
O=C(/C=C\n1cnc(-c2cc(C(F)(F)F)cc(C(F)(F)F)c2)n1)NNc1ccccn1,117,91.3,31.8,10.8,< 0,13.9,40,< 0,< 0,13.4,< 0
CCc1nc2ccccn2c1C(=O)NCc1ccccc1,123,58.5,6.82,< 0,< 0,6.85,18.2,< 0,< 0,< 0,8.65
Cc1c[nH]c(=O)nc1NCc1ccccc1,36.1,22.7,-0.05,6.6,11.5,22.3,60.5,< 0,< 0,< 0,4.07
CO[C@@]1(NC(=O)Cc2cccs2)C(=O)N2C(C(=O)O)=C(COC(N)=O)CS[C@@H]21,114,143,-4.03,11.3,20.3,20,88.8,0.48,< 0,< 0,2.58
COc1cc(NS(=O)(=O)c2ccc(C)cc2)c2ncccc2c1,118,94.1,-7.96,< 0,0.605,45.4,75.7,1.27,62.2,3.47,1.7
c1cc(CN2CCCNCCNCCCNCC2)ccc1CN1CCCNCCNCCCNCC1,104,109,-0.261,7.81,31,16.7,34.9,6.22,< 0,< 0,< 0
C[C@H](Cn1cnc2c(N)ncnc21)OCP(=O)(O)O,89.8,99.9,-1.34,10.5,17.7,-36.5,46.2,5.56,< 0,9.2,< 0
Cc1ncc([N+](=O)[O-])n1CC(O)CN1CCOCC1 (stereo not given),106,55.4,-2.47,< 0,< 0,30.7,75.1,< 0,< 0,0.715,1.52
CN(C)c1[nH]c(=O)ncc1F,111,104,11.9,< 0,< 0,-4.48,8.8,2.44,< 0,< 0,< 0
Cc1[nH]c2ccccc2c1CCNCc1ccc(/C=C/C(=O)NO)cc1,76.4,37.9,54.5,19.9,34.4,62.2,79.9,< 0,< 0,31.8,3.05
Cc1ccc(C)c(OCCCCCCN2C[C@H](O)[C@@H](O)[C@H](O)[C@H]2CO)c1,111,110,4.29,< 0,< 0,8.28,41.4,1.96,< 0,5.24,11
CC(C)(C)c1cc(CCC(=O)N2CCC2)cc(C(C)(C)C)c1O,94.2,74.4,0.292,< 0,< 0,4.95,69.6,< 0,< 0,< 0,< 0
O=C(/C=C/n1cnc(-c2cc(C(F)(F)F)cc(C(F)(F)F)c2)n1)NNc1cnccn1,102,103,-11.2,11.2,-0.3,-23.5,56.5,0.272,< 0,0.0379,< 0
CC#C[C@]1(O)CC[C@H]2[C@@H]3CCC4=CC(=O)CCC4=C3[C@@H](c3ccc(N(C)C)cc3)C[C@@]21C,89.5,130,0.01,< 0,< 0,15.1,53.8,< 0,< 0,2.32,< 0
Nc1cc(-c2nc3ccccc3[nH]2)n[nH]c1=O,70.3,49.8,2.54,28.3,78.8,31.5,79.1,5.5,< 0,1.36,< 0
COc1ccc(SCC(=O)N2c3ccccc3Sc3ccccc32)cc1,91,110,7.46,< 0,< 0,0.401,35.5,< 0,< 0,< 0,< 0
CN1CCN(c2ccc3[nH]c(-c4ccc5[nH]c(-c6ccc(O)cc6)nc5c4)nc3c2)CC1,106,115,18.2,< 0,< 0,82.9,80.9,< 0,< 0,< 0,20.9
Cc1nc(-c2ccc(C3N(C)c4ccc(F)cc4C(=O)N3c3ccccc3)s2)cs1 (stereo not given),97.8,95.9,12.5,< 0,-0.427,15.3,72.5,< 0,< 0,< 0,< 0
CC(N)C(=O)NC(CCCCN)C(=O)NC(CCCNC(=N)N)C(=O)NC(Cc1c[nH]cn1)C(=O)NC(Cc1c[nH]cn1)C(=O)NCC(=O)NC(Cc1ccc(O)cc1)C(=O)NC(CCCCN)C(=O)NC(CCCNC(=N)N)C(=O)NC(CCCCN)C(=O)NC(Cc1ccccc1)C(=O)NC(Cc1c[nH]cn1)C(N)=O (stereo not given),105,102,-0.769,< 0,14.3,10.1,17.2,< 0,< 0,< 0,< 0
